# Several values for one entry are separate records, joined by “and”; a condition that tells them apart may be missing. Identical values can stand only once. Counter-ions that a name gives are not always drawn.
# What was measured:
# Assay in all cases: cell viability relative to vehicle control; higher = less cytotoxic
# Conditions in all cases: 10 µM
# K562 = tested on: K562
# Outline: (§1)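 CRISPR-edited SRSF2 P95 mutant and isogenic wild-type clones of four leukaemia lines were screened against Selleck bioactive, kinase and epigenetic probe libraries, with identity-inconsistent compounds removed. Compounds were acoustically dispensed into 384-well plates at a single 10 µM dose, with 2000 cells in 50 µL medium per well. After 48 h, supernatant was removed and CellTiter-Glo luminescence was read. Viability was expressed as percent of the on-plate DMSO vehicle control, analysed in Genedata Screener.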
# MARIMO = tested on: MARIMO
# Outline: as §1
# MOLM14 = tested on: MOLM14
# Outline: as §1
# OCI-AML2 = tested on: OCI-AML2
# Outline: as §1
Compound,cell viability (K562; SRSF2 genotype: SRSF2 P95H/wt),cell viability (K562; SRSF2 genotype: SRSF2 wt/wt),cell viability (MARIMO; SRSF2 genotype: SRSF2 P95H/wt),cell viability (MARIMO; SRSF2 genotype: SRSF2 wt/wt),cell viability (MOLM14; SRSF2 genotype: SRSF2 P95H/wt),cell viability (MOLM14; SRSF2 genotype: SRSF2 wt/wt),cell viability (OCI-AML2; SRSF2 genotype: P95H/wt),cell viability (OCI-AML2; SRSF2 genotype: wt/wt)
Nc1[nH]cnc2ncnc1-2 [Adenine sulfate],108% and 94.6%,99.3%,94.7%,103%,93.5%,99.7%,102%,112%
CC1OC(OC2C(OC3CCC4(C)C(CCC5(C)C4CC=C4C6CC(C)(C)CCC6(C(=O)OC6OC(COC7OC(CO)C(O)C(O)C7O)C(O)C(O)C6O)CCC45C)C3(C)CO)OCC(O)C2O)C(O)C(O)C1O (stereo not drawn) [Dipsacoside B],101% and 103%,104%,97.5%,98.2%,106%,98.3%,101%,103%
CCc1c(Cl)c(O)c(Cl)c(O)c1C(=O)O[C@H]1[C@H](O)[C@H](OC)[C@H](OC/C2=C\C=C\C[C@H](O)/C(C)=C/[C@H](CC)[C@@H](O[C@@H]3OC(C)(C)[C@@H](OC(=O)C(C)C)[C@H](O)[C@@H]3O)/C(C)=C/C(C)=C/C[C@@H]([C@@H](C)O)OC2=O)O[C@@H]1C [Fidaxomicin],81.3% and 80.5%,78.3%,86.2%,91.3%,74.9%,84.6%,110%,100%
CN1CCc2c(c3ccccc3n2Cc2ccc(C(=O)NO)cc2)C1 [Tubastatin A hydrochloride],77.4% and 88.8%,84.6%,67%,66.5%,43.8%,43.6%,51.1%,49.9%
O[C@@H](COc1cccc2ncccc12)CN1CCN([C@@H]2c3ccccc3[C@@H]3[C@H](c4ccccc42)C3(F)F)CC1,60.6% and 54.3%,54.9%,56.6%,55.6%,39.8%,36.2%,39.2%,40.7%
CCCC(=O)Nc1ccc(OCC(O)CNC(C)C)c(C(C)=O)c1 (stereo not drawn) [Acebutolol HCl],96.2% and 86.2%,86.2%,97.3%,95.1%,92.4%,93.3%,94.9%,91.7%
COC[C@H]1C[C@@H](c2nc(-c3ccc4c(c3)COc3cc5c(ccc6nc([C@@H]7CC[C@H](C)N7C(=O)[C@@H](NC(=O)OC)C(C)C)[nH]c65)cc3-4)c[nH]2)N(C(=O)[C@H](NC(=O)OC)c2ccccc2)C1 [Velpatasvir],95.6% and 98.5%,87.6%,88.2%,91.6%,90.1%,93.5%,98%,93.6%
CCN(CC)CC#CCOC(=O)C(O)(c1ccccc1)C1CCCCC1 (stereo not drawn) [Oxybutynin (Ditropan)],97.7% and 102%,104%,82.9%,95.9%,83.5%,100%,91.8%,87%
CC(C)=CCCC(C)(O)C1CCC2(C)C1C(O)CC1C3(C)CCC(O)C(C)(C)C3CCC12C [(20S)-Protopanaxadiol],98% and 105%,107%,96.7%,109%,102%,102%,115%,93.5%
CN1CCC[C@@H]1CCO[C@](C)(c1ccccc1)c1ccc(Cl)cc1 [Clemastine Fumarate],83.6% and 82.3%,81.6%,74.2%,77.3%,71.3%,78.4%,81.7%,78.8%
COc1ccc(S(=O)(=O)N(CCO)c2ccccc2CN(C)C/C=C/c2ccc(Cl)cc2)cc1 [KN-93 Phosphate],38.5% and 44%,51.6%,33.5%,27.9%,45.5%,41.8%,35.6%,33.4%
CCN(CC)CCCCNc1ncc2cc(-c3cc(OC)cc(OC)c3)c(NC(=O)NC(C)(C)C)nc2n1,46.4% and 47.9%,49.4%,54.2%,51.9%,48.3%,47.7%,38.1%,40.1%
C[C@@H]1CC[C@@]2(OC1)O[C@H]1C[C@H]3[C@@H]4CC=C5C[C@@H](O[C@@H]6O[C@H](CO)[C@@H](O)[C@H](O[C@@H]7O[C@H](CO)[C@@H](O)[C@H](O)[C@H]7O)[C@H]6O[C@@H]6O[C@@H](C)[C@H](O)[C@@H](O)[C@H]6O)CC[C@]5(C)[C@H]4CC[C@]3(C)[C@H]1[C@@H]2C [Gracillin],31.2% and 29.4%,1.47%,70.2%,11.4%,12%,0.55%,5.61%,4.21%
O=C(O)[C@H](O)c1ccccc1 [(R)-(-)-Mandelic acid],94% and 92.9%,89.4%,91.2%,105%,91.8%,92.6%,98.2%,106%
C[C@H](CC[C@@]1(O)O[C@H]2C[C@H]3[C@@H]4CC=C5C[C@@H](O[C@@H]6O[C@H](CO)[C@@H](O[C@@H]7O[C@@H](C)[C@H](O)[C@@H](O)[C@H]7O)[C@H](O)[C@H]6O[C@@H]6O[C@@H](C)[C@H](O)[C@@H](O)[C@H]6O)CC[C@]5(C)[C@H]4CC[C@]3(C)[C@H]2[C@@H]1C)CO[C@@H]1O[C@H](CO)[C@@H](O)[C@H](O)[C@H]1O [Protodioscin],0.86% and 0.6%,3.02%,0.64%,0.77%,0.49%,0.55%,0.74%,0.5%
Cn1cc(CNCC2CCN(c3ncc(C(=O)NO)cn3)CC2)c2ccccc21,1.34% and 13.5%,3%,7.96%,11.5%,0.72%,0.54%,1.8%,2.84%
CC(=O)O/N=C1\C(=O)N(Cc2cc(Cl)ccc2Cl)c2ccc(Cl)cc21,92% and 94.5%,85.1%,15.6%,91.5%,30.4%,90.7%,1.27%,9.59%
OC[C@H]1O[C@@](CO)(O[C@H]2O[C@H](CO)[C@@H](O)[C@H](O)[C@H]2O)[C@@H](O[C@H]2O[C@H](CO)[C@@H](O)[C@H](O)[C@H]2O)[C@@H]1O [D-(+)-Melezitose],100%,97.6%,105%,115%,98.5%,107%,95.1%,95.5%
O=C(O)c1cc(/N=N/c2ccc(O)c(C(=O)O)c2)ccc1O [Olsalazine Sodium],86.9% and 86%,81.6%,88.2%,92.2%,85.2%,88.4%,94.1%,90.1%
CC(=O)O[C@H]1C(=O)[C@@]2(C)[C@H]([C@H](OC(=O)c3ccccc3)[C@]3(O)C[C@H](OC(=O)[C@H](O)[C@@H](NC(=O)c4ccccc4)c4ccccc4)C(C)=C1C3(C)C)[C@]1(OC(C)=O)CO[C@@H]1C[C@@H]2O [Paclitaxel (Taxol)],24.2% and 40.5%,35.7%,7.78%,4.98%,9.66%,2.55%,7.7%,12.1%
Nc1nc(-c2ccco2)c2cnn(Cc3ccccc3F)c2n1 [A2AR antagonist 1],76% and 77.7%,72.9%,73.4%,70.2%,88.9%,98.6%,91.6%,88.5%

Compound,cell viability (K562; SRSF2 genotype: SRSF2 P95H/wt),cell viability (K562; SRSF2 genotype: SRSF2 wt/wt),cell viability (MARIMO; SRSF2 genotype: SRSF2 P95H/wt),cell viability (MARIMO; SRSF2 genotype: SRSF2 wt/wt),cell viability (MOLM14; SRSF2 genotype: SRSF2 P95H/wt),cell viability (MOLM14; SRSF2 genotype: SRSF2 wt/wt),cell viability (OCI-AML2; SRSF2 genotype: P95H/wt),cell viability (OCI-AML2; SRSF2 genotype: wt/wt)
CC(=CCNc1ncnc2c1ncn2C1OC(CO)C(O)C1O)CO (stereo not drawn) [trans-Zeatin-riboside],107% and 105%,108%,99.7%,110%,104%,105%,116%,117%
NCc1c[nH]c(=S)n1[C@@H]1CCc2c(F)cc(F)cc2C1 [(R)-Nepicastat HCl],101% and 97%,102%,94.9%,110%,97.2%,101%,104%,103%
Cc1ccc([C@@H]2O[C@H](CO)[C@@H](O)[C@H](O)[C@H]2O)cc1Cc1ccc(-c2ccc(F)cc2)s1 [Canagliflozin],93.4% and 99.1%,99.7%,99%,90.3%,102%,102%,102%,97.1%
CC[C@H]1[C@@H](O)[C@@H]2[C@H](CC[C@]3(C)[C@@H]([C@H](C)CCC(=O)O)CC[C@@H]23)[C@@]2(C)CC[C@@H](O)C[C@@H]12 [Obeticholic Acid],106% and 109%,102%,107%,105%,103%,105%,107%,110%
O=C(Nc1ccc(Oc2ccc(Cl)cc2)c(Cl)c1)c1cc(I)cc(I)c1O [Rafoxanide],85.2% and 95.8%,97.9%,101%,111%,80.4%,108%,105%,101%
CCCCCCCCCCCCN1CCCCCC1=O [Laurocapram],82.4% and 87.5%,93.1%,80.5%,86.3%,80.8%,90.8%,70.4%,73.7%
N#CC(=C(O)c1ccc(Cl)cc1Cl)c1nc2ccccc2c(=O)[nH]1 [HPI-4 (Ciliobrevin A)],91.5% and 92.8%,93.6%,98.9%,97%,92.1%,87.2%,106%,99.5%
CCOC(=O)N1CCN(c2ccc(OC[C@H]3CO[C@](Cn4ccnc4)(c4ccc(Cl)cc4Cl)O3)cc2)CC1 [Elubiol],43.3% and 36.5%,41.8%,29.3%,28.8%,39%,21.1%,10.3%,15.9%
CN1CCN(C(=O)c2ccc(-c3ccc4c(C=O)c(O)ccc4c3)s2)CC1,68.3% and 74.8%,71.6%,66.8%,53.4%,73.2%,76.8%,72.9%,79.5%
[I-].[K+] [Potassium iodide],100% and 96%,100%,107%,105%,106%,100%,102%,112%
N=C1NC(=O)/C(=C/c2ccc(O)cc2)S1 [Mirin],93.7% and 96.5%,101%,86.4%,87.3%,76.5%,85.1%,64.9%,71%
O=C[C@H](O)[C@@H](O)[C@H](O[C@H]1O[C@H](CO)[C@@H](O[C@H]2O[C@H](CO)[C@@H](O[C@H]3O[C@H](CO)[C@@H](O[C@H]4O[C@H](CO)[C@@H](O)[C@H](O)[C@H]4O)[C@H](O)[C@H]3O)[C@H](O)[C@H]2O)[C@H](O)[C@H]1O)[C@H](O)CO [Maltopentaose],101%,103%,97.8%,105%,104%,106%,109%,110%
CC(C)c1c(-c2ccccc2)nc2c(C#N)c[nH]n2c1=O,105% and 99.3%,108%,103%,93.5%,97.8%,98.8%,103%,101%
COc1ccc(S(=O)(=O)N(C(C)=O)c2ccccc2/C=C/c2cc[n+]([O-])cc2)cc1,19.2% and 41.4%,38.4%,6.78%,8.02%,15.9%,3.3%,6.25%,9.13%
CC[C@@H]1/C=C(\C)C[C@H](C)C[C@H](OC)[C@H]2O[C@@](O)(C(=O)C(=O)N3CCCC[C@H]3C(=O)O[C@H](/C(C)=C/[C@@H]3CC[C@@H](O)[C@H](OC)C3)[C@H](C)[C@@H](O)CC1=O)[C@H](C)C[C@@H]2OC [Ascomycin (FK520)],75.8% and 83%,83.6%,86.6%,96.8%,89.1%,89.1%,95.8%,93.5%
C=CCC(=NOS(=O)(=O)O)S[C@@H]1O[C@H](CO)[C@@H](O)[C@H](O)[C@H]1O (stereo in doubt) [Sinigrin],96.4% and 104%,99.7%,93.4%,96.4%,94.1%,97.8%,101%,101%
CCOc1cc(C(=O)N2CCC(N3CCN(C)CC3)CC2)ccc1Nc1ncc2c(n1)N(C1CCCC1)c1ccccc1C(=O)N2C,10.3% and 7.13%,15.2%,35.2%,35.2%,0.3%,0.37%,2.24%,10.6%
CC(=O)OCC(=O)[C@@]12N=C(C)O[C@@H]1C[C@H]1[C@@H]3CCC4=CC(=O)C=C[C@]4(C)[C@H]3[C@@H](O)C[C@@]12C [Deflazacort (Calcort)],98.4% and 102%,103%,95%,109%,103%,97%,91.4%,114%
O=c1cc(-c2ccc(O)c(O)c2)oc2cc(O)cc(O)c12 [Luteolin],90.8% and 84.6%,85.5%,65.7%,82.6%,53%,57%,67.3%,58.9%
O=C1OC(C(O)CO)C([O-])=C1O.[Na+] (stereo not drawn) [Sodium erythorbate],104% and 106%,114%,106%,107%,102%,110%,114%,119%
